According to ChEMBL document CHEMBL1201862, “PubChem BioAssay data set” (2004):
Out of some 220,000 compounds screened, about 16,000 (7.3%) were called active. Another 25% or so got no clear call; they are omitted. The rule behind the calls is not given here. Only a selection was taken, and actives are over-represented in it overall.

Biological target: T1, Aldehyde dehydrogenase 1A1 (Homo sapiens) (UniProt P00352)
T1 sequence (whole entry): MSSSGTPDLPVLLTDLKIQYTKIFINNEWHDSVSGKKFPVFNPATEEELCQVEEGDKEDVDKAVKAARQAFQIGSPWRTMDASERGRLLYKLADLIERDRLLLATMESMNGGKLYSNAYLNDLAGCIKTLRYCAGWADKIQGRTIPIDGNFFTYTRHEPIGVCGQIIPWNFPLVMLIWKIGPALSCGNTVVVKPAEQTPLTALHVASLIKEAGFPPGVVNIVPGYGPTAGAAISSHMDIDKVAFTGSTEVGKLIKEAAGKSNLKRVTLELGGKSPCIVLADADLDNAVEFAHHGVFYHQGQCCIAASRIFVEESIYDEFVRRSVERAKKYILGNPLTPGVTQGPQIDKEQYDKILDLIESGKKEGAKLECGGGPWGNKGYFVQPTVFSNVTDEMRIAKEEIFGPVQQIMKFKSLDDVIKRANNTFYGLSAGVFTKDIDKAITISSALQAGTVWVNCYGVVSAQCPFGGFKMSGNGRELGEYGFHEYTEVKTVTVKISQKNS
Test: qHTS Assay for Inhibitors of Aldehyde Dehydrogenase 1 (ALDH1A1). [Related pubchem assays: 1030 (qHTS Validation Assay for Inhibitors of aldehyde dehydrogenase 1 (ALDH1A1))]
Assay type: functional

Row | SMILES | Potency
1 | CC(=O)OCc1ccccc1 | 20 µM (active)
2 | O=C(/C=C/c1ccc(Cl)cc1)c1cccs1 | 12.6 µM (active)
3 | O=C(O)c1ccc2c(c1)CC(c1ccccc1)OC2=O (centres undefined) | inactive
4 | N#CC1=C(N)Oc2c(oc(CO)cc2=O)C12C(=O)Nc1ccc(Cl)cc12 (centres undefined) | inactive
5 | CC(C(=O)NN=C(c1ccccc1)c1ccccc1)N1CCCC1 (centres undefined) | inactive
6 | O=C(c1no[n+]([O-])c1C(=O)c1csc2ccccc12)c1csc2ccccc12 | 3.55 µM (active)
7 | CCc1ccc(Oc2coc3cc(OCC(=O)Nc4cc(C)ccc4C)ccc3c2=O)cc1 | inactive
8 | CCOC(=O)CN1C(=O)N[C@@H](c2cccc(C(F)(F)F)c2)C(C(=O)OC)=C1C | inactive
9 | CC(C)C1SC(N/N=C/c2ccco2)=NC1=O (centres undefined) | 200 µM (active)
10 | COc1ccc(N2CC(C(=O)OCC(=O)c3cccc(OC)c3)CC2=O)cc1 (centres undefined) | 224 µM (active)
11 | O=C(Cn1c2ccccc2c(=O)c2cc([N+](=O)[O-])ccc21)Nc1ccccc1Cl | inactive
12 | C[C@@H]1C[C@H]2[C@@H]3C[C@H](F)C4=CC(=O)C=C[C@]4(C)[C@@]3(F)[C@@H](O)C[C@]2(C)[C@@]1(O)C(=O)CO | inactive
13 | O=C(N/N=C/c1ccc2c(c1)OCO2)c1ccc(Br)o1 | inactive
14 | CCOC(=O)N1CCN(c2nc3ccccc3nc2C(C#N)C(=O)NCCc2ccccc2)CC1 (centres undefined) | 398 µM (active)
